Bioassay records from PubChem.
Most compounds without a hit are left out; they make up all but 7.5% or so of the library.
SMN2 splice up: enhancers of SMN2 splice variant expression; 210,000 tested, 2.8% active; Potency, µM (top dose mostly 46.1 µM), for inactives: at the top dose activity change, positive = activation, hits mostly activators; HEK293 SMN2-luciferase splicing reporter, luminescence, 30-36 h; further: % of control where 0% means no effect; nearly all actives have a fitted effect of over 55% in size
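qHTS luciferase splicing reporter: luminescence rises when SMN2 exon 7 is included in transfected HEK293 cells. Compound exposure lasted 30-36 h at 37C, with 4.5 mM final sodium butyrate as control, followed by a ONE-Glo read.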
KinaseGlo FLuc: blocks Kinase-Glo luciferase, a counter-screen artifact. Kinase-Glo luciferase, ATP luminescence, 8 min. Potency, µM (doses to about 38.3 µM), for inactives: at the top dose activity change, negative = inhibition, actives largely listed as inhibitors. Q27757. AID 1379. 200,000 tested, 0.28% active; further: on the % scale 0 is the no-effect control and ±100 the full control effect; nearly all actives have a fitted effect of over 60% in size
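Light output from Kinase-Glo luciferase with luciferin and 10 uM ATP in 50 mM imidazole pH 7.2, KCl, MgCl2, Tween 20, BSA; compound pin-delivered, 8-min ambient incubation, then luminescence read.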
NPC1 promoter act: activates the NPC1 promoter | Huh7 NPC1 promoter luciferase reporter, 24 h | 320,000 tested, 2.4% active | Potency, µM (top dose mostly 9.22 µM), inactives show at the top dose activation, hits mostly activators | AID 485313; further: % of control where 0% means no effect; nearly all actives have a fitted effect of over 60% in size
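Huh7 reporter cells (NPC1 promoter driving luciferase) are dosed with compound for 24 h at 37 °C, 5% CO2; luciferase detection reagent is then added and luminescence measured after 10 min at ambient temperature.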
Rab9 prom act: activators of Rab9 promoter; AID 485297; Potency, µM (highest dose often 9.22 µM), for the others: at the highest dose activation, negative = inhibition, hits mostly activators; Huh7 Rab9 promoter-luciferase reporter, luminescence, 24 h; 320,000 tested, 2.8% active; further: % of control where 0% means no effect; nearly all actives have a fitted effect of over 60% in size
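Promoter activation is measured as luciferase luminescence in Huh7 cells stably transfected with a Rab9 promoter–luciferase construct, following 24 h compound exposure at 37 °C and 10 min reagent incubation at ambient temperature.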
FLuc modulator: counter-screen for miR-21 project: firefly luciferase inhibitors or activators | P08659 | purified FLuc, Km substrates, luminescence inhibition | 360,000 tested, 6.9% active | Potency, µM (top dose mostly 57.5 µM), inactives show at the top dose activity change, negative = inhibition, most hits filed as inhibitors;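 further: plate controls were vehicle for no effect and reference inhibitor for full effect; nearly all actives have a fitted effect of over 55% in size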
Target sequence (P08659 whole entry, looked up): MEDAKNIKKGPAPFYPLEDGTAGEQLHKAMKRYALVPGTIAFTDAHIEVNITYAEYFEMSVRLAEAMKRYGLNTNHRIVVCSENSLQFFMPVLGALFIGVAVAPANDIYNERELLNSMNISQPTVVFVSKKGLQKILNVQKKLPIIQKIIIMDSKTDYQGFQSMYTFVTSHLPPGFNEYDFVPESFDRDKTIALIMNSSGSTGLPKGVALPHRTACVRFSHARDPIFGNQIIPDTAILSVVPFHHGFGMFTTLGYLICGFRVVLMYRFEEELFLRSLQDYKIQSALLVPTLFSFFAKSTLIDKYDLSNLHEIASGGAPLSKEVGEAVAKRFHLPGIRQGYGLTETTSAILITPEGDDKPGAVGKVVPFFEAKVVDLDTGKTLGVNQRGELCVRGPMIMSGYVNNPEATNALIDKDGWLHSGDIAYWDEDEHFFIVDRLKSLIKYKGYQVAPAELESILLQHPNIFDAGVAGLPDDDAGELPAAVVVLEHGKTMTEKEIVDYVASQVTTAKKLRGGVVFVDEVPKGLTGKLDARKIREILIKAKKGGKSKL
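Purified P. pyralis luciferase, 10 nM final, with Km-level 10 uM D-luciferin and 10 uM ATP in 50 mM Tris acetate pH 7.5, 10 mM Mg acetate, 0.01% Tween-20, 0.05% BSA; 6-point qHTS titration about 60 µM downward; luminescence read.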
ELG1 genotoxic: induces genotoxicity in HEK293T cells with luciferase-tagged ELG1. Potency, µM (titrated, usually from 46 µM), for inactives: at the top dose activity change, positive = activation, hits mostly activators. AID 504466. HEK293T ELG1-luciferase reporter, luminescence, 16 h. 330,000 tested, 1.3% active; further: % of control where 0% means no effect; nearly all actives have a fitted effect of over 60% in size
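Reporter readout depends on ELG1 protein level, which increases with genetic stress. After 16 hr compound exposure at 37 °C, luciferase activity was quantified using ONE-Glo.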
* hit, by the source's call; ? = inconclusive; nt = no result given; [ ] = remark or other dose. The call rests on the fitted dose curve; in most records, active means well fitted curve in the direction sought with a large enough effect; inconclusive means small, poorly fitted or top-dose-only effect, or another doubt; inactive means no such curve, though single readings can be large; an effect the other way counts as inactive or inconclusive. Potency means the concentration at half of the fitted maximal effect.

SMILES | SMN2 splice up | KinaseGlo FLuc | NPC1 promoter act | Rab9 prom act | FLuc modulator | ELG1 genotoxic
COc1ccccc1NC(=O)CSc1nnc(-c2ccccc2C)o1 | nt | nt | nt | nt | -16% | nt
CC(=O)Nc1ccc(/C(C)=N/NC(=O)c2ccncc2)cc1 | 17% | -3% | -3% | 12% | -2% | 7%
O=C(OCC(=O)N1CCN(C(=O)c2ccco2)CC1)c1cc(-c2ccco2)nc2ccccc12 | -7% | -3% | -5% | -10% | 15µM* | -2%
CCOC(=O)N1CCC(N2Cc3cccc(C(=O)Nc4ccc(OCC)cc4)c3C2=O)CC1 | nt | nt | 1% | -2% | 12µM* | -7%
Cc1ccnc2nc(C(=O)Nc3nnc(CC(C)C)s3)nn12 | nt | -1% | 0% | -2% | 4% | 8%
Cc1ccnc(NC(=O)c2ccc(Cl)c(S(=O)(=O)N3CCCC3)c2)c1 | nt | nt | ? | ? | 19µM* | ?
CC(=O)Nc1nc(-c2ccc3ccccc3c2)cs1 | nt | nt | 0.63µM* | 1.1µM* | 1.3µM* | ?
Cc1nonc1CN(C)C(=O)c1cc(COc2ccc(F)cc2Cl)on1 | nt | nt | 27% | 19% | ? | 9%
NC(=O)c1ccc(NC(=O)COC(=O)C2CC(=O)N(Cc3ccccc3)C2)cc1 (stereo not drawn) | 4% | 1% | 7% | -1% | 0% | -1%
CC(C)(C)NS(=O)(=O)c1ccc(C(=O)Nc2ccc3c(c2)OCO3)cc1 | nt | nt | 7% | 5% | ? | 16%
COc1ccc(-c2cc(C(=O)NCCc3ccc(OC)c(OC)c3)c3ccccc3n2)cc1 | 3% | nt | nt | nt | 6.7µM* | nt
N#Cc1ccsc1NC(=O)COC(=O)C1=NNC(=O)CC1 | nt | nt | -3% | 21% | -12% | 4%
O=C(CCc1ccccc1)Nc1ccccc1 | nt | -2% | -4% | 0% | -3% | 0%
CCCCc1nc2c(c3c1C[C@H](C)OC3)CN(C(=O)COC)CC2 | 10%[9.22 µM] | -5%[7.66 µM] | nt | nt | nt | nt
Cc1ccc(C(=O)NCc2nnc(SCC(=O)Nc3ccccc3)n2C)cc1 | -2% | -2% | 0% | -2% | 21µM* | -2%
N#Cc1c(/N=C/c2ccco2)sc2c1CCC2 | nt | -28% | -3% | -1% | 2.4µM* | 2%
CC(=O)OCC(=O)c1c[nH]c2ccccc12 | -1% | -6% | 4% | 0% | -16% | 1%
COc1ccc(CC(=O)Nc2ccc(-c3cn4ccccc4n3)cc2)cc1OC | -17% | -2% | 21% | 18% | 17µM* | ?
COc1ccc(OCC(=O)N(C)Cc2ccccc2)cc1 | 1% | -3% | -6% | 7% | -1% | 6%
CN(C)C1(CNC(=O)C2CCN(S(=O)(=O)c3cccc(C(F)(F)F)c3)CC2)CCCCC1 | nt | nt | -6% | 0% | 3% | -2%
CN(C)c1ccc(C(O)Cc2nc3ccccc3n2C)cc1 (stereo not drawn) | nt | nt | ? | ? | ? | 4.6µM*
Cc1ccc(C(=O)N2CCc3cc(CNC(=O)c4ccccc4F)ccc32)cc1 | nt | nt | nt | nt | 19µM* | nt
NS(=O)(=O)c1ccc(Nc2nc(-c3ccc(F)cc3)cs2)cc1 | -52% | 5% | -3% | -2% | 4% | -6%
O=CN(/C=C1\Sc2ccccc2C1=O)Cc1ccccc1 | -4% | -4% | 10% | 18% | 11µM* | ?
O=S(=O)(c1ccc(F)cc1)N(Cc1nc(-c2ccc(Cl)cc2)no1)C1CCCCC1 | 6% | nt | nt | nt | -2% | nt
SMILES | SMN2 splice up | KinaseGlo FLuc | NPC1 promoter act | Rab9 prom act | FLuc modulator | ELG1 genotoxic
CCCC(=O)Nc1cnc(NC(=O)c2cccc(F)c2)cc1C | 2µM* | 7.1µM* | 0.45µM* | 0.63µM* | 9.5µM* | 0.46µM*
COC(=O)COc1ccc(C)cc1-n1nc2ccccc2n1 | nt | 0% | -1% | -4% | -7% | 0%
Oc1ccc2c(c1)oc1cc(O)ccc12 | ? | 2% | -2% | 0% | 19µM* | 11%
Cc1ccc(C(=O)O/N=C(\N)Cc2cccc3ccccc23)cc1 | nt | nt | 0% | 8% | -8% | -10%
COc1cccc(-c2cn3c(n2)sc2cc(C(=O)NCCc4ccc(OC)c(OC)c4)ccc23)c1 | nt | nt | nt | nt | -7% | nt
O=C(Nc1ccc(-c2cn3ccccc3n2)cc1)c1cccs1 | 11µM* | -24% | 1.8µM* | 3.5µM* | 1.9µM* | ?
CCC(=O)N(C)CCc1cc2c(c(OC)c1/C=N/NC(=O)c1ccccc1O)OCO2 | -15% | 0% | -2% | -9% | -19% | 2%
CC(=O)NC(C)C(=O)OCC(=O)c1ccc(-c2ccccc2)cc1 (stereo not drawn) | 7% | 3% | -3% | -4% | 13µM* | 11%
CSc1ncc(C(=O)NCc2ccc(Cl)cc2)c(C(F)(F)F)n1 | nt | nt | nt | nt | 2% | nt
O=[N+]([O-])c1ccc(CSc2nc3ccccc3[nH]2)cc1 | 16µM* | -6% | 4µM* | 2.2µM* | 6µM* | ?
O=C(N/C(=C\c1cn(-c2ccccc2)nc1-c1ccccc1)C(=O)N1CCOCC1)c1ccccc1 | 2% | -1% | -1% | -1% | 3% | 0%
c1ccc(-c2noc(CCC3CCCC3)n2)cc1 | 19% | 1% | 14% | ? | 11µM* | ?
Cc1cccc(N(O)C(=O)Nc2cccc(Cl)c2)c1 | nt | nt | 24% | 28% | 17µM* | ?
CC(=O)N1CCN(C(=S)Nc2ccc(SC(F)F)cc2)CC1 | ? | 2% | -7% | 0% | -7% | -2%
COc1cccc(NC(=O)Nc2ccc3nsnc3c2)c1 | 13µM* | 1% | ? | 2.8µM* | 7.6µM* | 0%
CNC(=O)c1c(NC(=O)c2cccc(C)c2)sc2c1CCC2 | nt | nt | ? | ? | 21µM* | ?
Cc1ccc(Nc2nnc(-c3ccc4c(c3)OCO4)o2)c(C)c1 | 10%[9.22 µM] | -6%[7.66 µM] | ? | ? | 8.5µM* | ?
COc1ccc(NC(=O)/C=C/c2cc(OC)c(OC)c(OC)c2)cn1 | 37% | 7% | -4% | 6% | -1% | -1%
Cc1ccc(CNC(=O)C2CCCN(S(=O)(=O)c3ccc4c(c3)oc(=O)n4C)C2)cc1 (stereo not drawn) | -1% | nt | nt | nt | 2% | nt
Cc1ccc2c(c1)N(CCCC(=O)NCc1cccc(F)c1)C(=O)CO2 | 3% | nt | nt | nt | -13% | nt
CCN(CC)c1ccc(N=Nc2ncn[nH]2)cc1 | 13µM* | -5% | 2.8µM* | 2.8µM* | 12µM* | ?
CN(C)CCn1c(SCc2ccccc2C#N)nc2c(sc3ccccc32)c1=O | nt | nt | 0% | -5% | ? | -3%
O=C(COC(=O)c1ccc(O)cc1O)c1ccc(Cl)cc1 | nt | nt | 13% | 0% | 17µM* | 13%
O=C(O)c1cccc(-n2cccc2/C=C2/NC(=O)N(c3cccc(Cl)c3)C2=O)c1 | nt | nt | 3% | -5% | -7% | 0%
